# According to PubChem BioAssay (EPA / NIEHS):
# Records with an inconclusive call do not appear. The source made the active and inactive calls. Rule for the calls, unless noted: active = hit-call score of the fitted dose curve at least 0.9, where 1 is the maximum; inactive = score below 0.9.
# What was measured:
# [1] = read-out: E-selectin (Homo sapiens) (UniProt P16581); test: BSK_SAg_Eselectin: BioMAP Diversity Plus: SAg Assay for Eselectin Biomarker Activity (AID 2283091); conditions: primary human HUVEC with PBMC; actives raise or lower the signal
# Summary of the method: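 Human umbilical vein endothelial cells co-cultured with peripheral blood mononuclear cells, SAg system. E-selectin is measured by ELISA 24 h after dosing and fitted bidirectionally against DMSO. Cytotoxicity is checked by SRB staining of parallel cultures.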
# [2] = read-out: Monokine induced gamma interferon (MIG), CXCL9 (gene 4283); test: BSK_SAg_MIG: BioMAP Diversity Plus: SAg Assay for Monokine induced gamma interferon (MIG) Biomarker Activity (AID 2283092); conditions: primary human HUVEC with PBMC; actives raise or lower the signal
# Summary of the method: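 Values reflect bidirectional fitting of ELISA-measured MIG against DMSO vehicle, taken 24 h after dosing of a co-culture of human umbilical vein endothelial cells and peripheral blood mononuclear cells.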
# [3] = BSK_SAg_PBMCCytotoxicity: PBMC Cytotoxicity Assessment in the BioMAP Diversity Plus: SAg Assay (AID 2283093); conditions: primary human HUVEC with PBMC;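 note: PBMC viability measured as Alamar Blue reduction fluorescence at 546/580 nm; fitted both ways against DMSO so a hit may be loss or gain of signal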;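 for AC50: PBMC superantigen activated with SEB plus TSST-1 one hour after compound addition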
# Summary of the method: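 Human umbilical vein endothelial cells co-cultured with PBMC; PBMC (75,000/well) pre-treated with compound 1 h, then activated with SEB and TSST-1 (20 ng/mL final each) for 90 h. Alamar Blue added 6 h, fluorescence 546/580 nm; bidirectional fit versus DMSO.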
# [4] = read-out: Interleukin-8 (IL8), CXCL8 (gene 3576); test: BSK_SAg_IL8: BioMAP Diversity Plus: SAg Assay for Interleukin-8 (IL8) Biomarker Activity (AID 2283094); conditions: primary human HUVEC with PBMC; actives raise or lower the signal
# Summary of the method: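 Human umbilical vein endothelial cells co-cultured with PBMC, stimulated with superantigen; IL-8 measured by ELISA 24 h after chemical dosing. Bidirectional fitting versus DMSO; SRB staining in parallel cultures tracks cytotoxicity.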
# [5] = BSK_SAg_Proliferation: Cell Proliferation Assessment in the BioMAP Diversity Plus: SAg Assay (AID 2283095); conditions: primary human HUVEC with PBMC
# Summary of the method: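 Human umbilical vein endothelial cells co-cultured with PBMC; sulforhodamine B total-protein staining (0.1% SRB after 10% TCA fixation, absorbance 560 nm) at 96 h in sub-confluent culture. Fitted bidirectionally against DMSO.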
# [6] = BSK_SAg_SRB: Viability Assessment in the BioMAP Diversity Plus: SAg Assay (AID 2283096); conditions: primary human HUVEC with PBMC;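 note: cells read one day after compound addition; hits may be either gain or loss of signal compared with DMSO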
# Summary of the method: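 Endothelial/PBMC primary human co-culture; compound 24 h; fix 10% TCA, stain 0.1% SRB, A560; protein content as cytotoxicity proxy; bidirectional curve fit, DMSO = baseline.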
# [7] = target: human CYP2A6, CYP2A6 (gene 1548) (UniProt P11509); test: NVS_ADME_hCYP2A6: NovaScreen (NVS) CYP450-related Enzyme Activity (ADME) Assay for human CYP2A6 (AID 2283099; active = hit-call score of the fitted dose curve at least 0.9, where 1 is the maximum)
# Summary of the method: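 Recombinant human CYP2A6 expressed in insect cells, cell-free; fluorogenic substrate turnover read by fluorescence intensity 0.5 h after dosing. Primary screen 10 uM in duplicate, then concentration-response up to 20 uM; acetonitrile as negative control.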
# [8] = target: human Acid Phosphatase 1 (ACP1), ACP1 (gene 52) (UniProt P24666); test: NVS_ENZ_hACP1: NovaScreen (NVS) Enzymatic Assay for human Acid Phosphatase 1 (ACP1) (AID 2283136; active = hit-call score of the fitted dose curve at least 0.9, where 1 is the maximum)
# Summary of the method: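 Recombinant enzyme expressed in Sf9 cells, tested cell-free; activity read by fluorescence with electrophoretic mobility shift separation of substrate and product, 1.5 h after dosing. Primary screen in duplicate at 25 uM, actives then run in concentration series; loss of signal versus DMSO.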
# [9] = target: human Caspase 5 (CASP5), CASP5 (gene 838) (UniProt P51878); test: NVS_ENZ_hCASP5: NovaScreen (NVS) Enzymatic Assay for human Caspase 5 (CASP5) (AID 2283137; active = hit-call score of the fitted dose curve at least 0.9, where 1 is the maximum)
# Summary of the method: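 Recombinant human caspase 5 expressed in E. coli, fluorogenic substrate, fluorescence read 2 h after dosing. Single-point 25 uM duplicate screen, then concentration-response to maximum 50 uM for actives; DMSO baseline.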
# [10] = target: human CYP2B6, CYP2B6 (gene 1555) (UniProt P20813); test: NVS_ADME_hCYP2B6: NovaScreen (NVS) CYP450-related Enzyme Activity (ADME) Assay for human CYP2B6 (AID 2283101; active = hit-call score of the fitted dose curve at least 0.9, where 1 is the maximum)
# Summary of the method: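 Compounds were first screened in duplicate at 10 uM against recombinant enzyme, with the fluorescent product measured after 1 hour. Active compounds were retested over a concentration series. Loss of fluorescence versus acetonitrile control was scored as reduced enzyme activity.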
# [11] = target: human CYP1A2, CYP1A2 (gene 1544) (UniProt P05177); test: NVS_ADME_hCYP1A2: NovaScreen (NVS) CYP450-related Enzyme Activity (ADME) Assay for human CYP1A2 (AID 2283102; active = hit-call score of the fitted dose curve at least 0.9, where 1 is the maximum;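 for AC50: potency for inhibition since loss of fluorescence marks reduced CYP1A2 activity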)
# Summary of the method: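 Recombinant human CYP1A2 from insect cells, cell-free, fluorogenic substrate; read 0.5 h after dosing with loss of fluorescence signal indicating inhibition. Primary screen in duplicate at 10 uM, acetonitrile as negative control.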
# [12] = target: Cytochrome P450 3A4 (Homo sapiens) (UniProt P08684); test: NVS_ADME_hCYP3A4: NovaScreen (NVS) CYP450-related Enzyme Activity (ADME) Assay for human CYP3A4 (AID 2283110; active = hit-call score of the fitted dose curve at least 0.9, where 1 is the maximum)
# Summary of the method: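 Cell-free assay using insect-cell-expressed human CYP3A4 with a fluorogenic substrate; fluorescence intensity was read 0.33 hour after dosing. Loss of signal relative to acetonitrile vehicle indicated inhibition. Primary single-concentration screen at 10 uM, in duplicate, then concentration series.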
# [13] = target: Cytochrome P450 2C19 (Homo sapiens) (UniProt P33261); test: NVS_ADME_hCYP2C19: NovaScreen (NVS) CYP450-related Enzyme Activity (ADME) Assay for human CYP2C19 (AID 2283113; active = hit-call score of the fitted dose curve at least 0.9, where 1 is the maximum;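 note: potency for inhibition seen as loss of fluorescent signal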)
# Summary of the method: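 Cell-free recombinant human CYP2C19 from insect cells, fluorescent substrate; activity read by fluorescence intensity 1 h after dosing. Primary screen in duplicate at 10 uM; actives retested in concentration series. Signal loss versus acetonitrile negative control.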
# [14] = target: human CYP1A1, CYP1A1 (gene 1543) (UniProt P04798); test: NVS_ADME_hCYP1A1: NovaScreen (NVS) CYP450-related Enzyme Activity (ADME) Assay for human CYP1A1 (AID 2283100; active = hit-call score of the fitted dose curve at least 0.9, where 1 is the maximum)
# Summary of the method: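 Recombinant CYP1A1 with a fluorogenic substrate, cell-free, read 1 h after dosing; acetonitrile as negative control. Single-concentration screen at 10 uM in duplicate, then concentration-response up to 20 uM for chemicals meeting ~30% inhibition threshold.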
# [15] = target: human CYP2D6, CYP2D6 (gene 1565) (UniProt P10635); test: NVS_ADME_hCYP2D6: NovaScreen (NVS) CYP450-related Enzyme Activity (ADME) Assay for human CYP2D6 (AID 2283107; active = hit-call score of the fitted dose curve at least 0.9, where 1 is the maximum)
# Summary of the method: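 Cell-free assay using recombinant human CYP2D6 expressed in insect cells, with a fluorogenic substrate read after 1 h. Primary screen in duplicate at 10 uM; actives followed up in concentration series. Loss of signal fitted relative to acetonitrile.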
# [16] = target: human CYP2C9, CYP2C9 (gene 1559) (UniProt P11712); test: NVS_ADME_hCYP2C9: NovaScreen (NVS) CYP450-related Enzyme Activity (ADME) Assay for human CYP2C9 (AID 2283108; active = hit-call score of the fitted dose curve at least 0.9, where 1 is the maximum)
# Summary of the method: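 Cell-free assay of recombinant human CYP2C9 produced in Sf9 cells, with enzyme activity read by fluorescence intensity 0.75 h after compound addition. Loss of signal versus an acetonitrile negative control indicates inhibition. Primary screen used 10 uM in duplicate; actives were retested in concentration series.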
# Chain of human CYP1A2, CYP1A2 (gene 1544) (P05177 whole entry, looked up): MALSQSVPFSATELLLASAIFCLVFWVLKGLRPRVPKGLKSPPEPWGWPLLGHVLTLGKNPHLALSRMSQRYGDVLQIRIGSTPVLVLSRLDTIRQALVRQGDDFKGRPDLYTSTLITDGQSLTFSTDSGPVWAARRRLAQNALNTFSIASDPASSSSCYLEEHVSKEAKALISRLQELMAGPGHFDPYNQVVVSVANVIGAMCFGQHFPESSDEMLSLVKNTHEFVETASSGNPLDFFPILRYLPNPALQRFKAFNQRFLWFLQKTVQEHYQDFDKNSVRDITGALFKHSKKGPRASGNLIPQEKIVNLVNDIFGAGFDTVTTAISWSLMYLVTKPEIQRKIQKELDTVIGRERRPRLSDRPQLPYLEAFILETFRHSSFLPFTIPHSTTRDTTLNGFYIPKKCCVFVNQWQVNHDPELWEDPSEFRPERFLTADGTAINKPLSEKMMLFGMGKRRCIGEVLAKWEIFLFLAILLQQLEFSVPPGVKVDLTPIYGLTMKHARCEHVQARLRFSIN
# Chain of E-selectin (Homo sapiens) (P16581 whole entry, looked up): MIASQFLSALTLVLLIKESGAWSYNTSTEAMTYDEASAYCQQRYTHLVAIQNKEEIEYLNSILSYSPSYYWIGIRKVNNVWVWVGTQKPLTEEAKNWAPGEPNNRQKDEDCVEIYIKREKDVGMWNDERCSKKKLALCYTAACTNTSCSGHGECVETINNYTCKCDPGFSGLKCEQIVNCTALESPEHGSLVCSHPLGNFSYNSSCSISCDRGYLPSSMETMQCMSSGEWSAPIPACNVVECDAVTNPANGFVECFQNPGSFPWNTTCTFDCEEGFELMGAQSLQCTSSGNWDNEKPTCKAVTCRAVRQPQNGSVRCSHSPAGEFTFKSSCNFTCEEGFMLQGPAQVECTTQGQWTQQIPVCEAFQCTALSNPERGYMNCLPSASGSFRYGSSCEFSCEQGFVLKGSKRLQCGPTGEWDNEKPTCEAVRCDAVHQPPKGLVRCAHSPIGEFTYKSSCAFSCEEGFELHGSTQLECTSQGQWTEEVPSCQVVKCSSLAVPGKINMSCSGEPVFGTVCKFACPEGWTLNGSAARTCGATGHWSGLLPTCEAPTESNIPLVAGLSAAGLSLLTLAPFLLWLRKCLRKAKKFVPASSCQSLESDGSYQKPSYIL
# Chain of human CYP2B6, CYP2B6 (gene 1555) (P20813 whole entry, looked up): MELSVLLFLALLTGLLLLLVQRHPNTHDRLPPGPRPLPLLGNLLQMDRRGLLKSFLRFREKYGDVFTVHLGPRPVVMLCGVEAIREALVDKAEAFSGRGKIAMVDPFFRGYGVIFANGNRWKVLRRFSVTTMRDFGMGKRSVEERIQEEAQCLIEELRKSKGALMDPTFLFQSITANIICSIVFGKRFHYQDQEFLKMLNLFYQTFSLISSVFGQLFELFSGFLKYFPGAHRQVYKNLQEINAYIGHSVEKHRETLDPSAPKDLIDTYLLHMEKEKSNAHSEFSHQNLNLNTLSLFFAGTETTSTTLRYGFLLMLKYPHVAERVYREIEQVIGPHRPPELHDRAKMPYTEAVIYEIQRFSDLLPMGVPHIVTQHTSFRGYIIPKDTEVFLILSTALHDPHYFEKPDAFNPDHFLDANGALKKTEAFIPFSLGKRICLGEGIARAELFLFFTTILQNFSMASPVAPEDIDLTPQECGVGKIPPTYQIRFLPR
# Chain of Cytochrome P450 3A4 (Homo sapiens) (P08684 whole entry, looked up): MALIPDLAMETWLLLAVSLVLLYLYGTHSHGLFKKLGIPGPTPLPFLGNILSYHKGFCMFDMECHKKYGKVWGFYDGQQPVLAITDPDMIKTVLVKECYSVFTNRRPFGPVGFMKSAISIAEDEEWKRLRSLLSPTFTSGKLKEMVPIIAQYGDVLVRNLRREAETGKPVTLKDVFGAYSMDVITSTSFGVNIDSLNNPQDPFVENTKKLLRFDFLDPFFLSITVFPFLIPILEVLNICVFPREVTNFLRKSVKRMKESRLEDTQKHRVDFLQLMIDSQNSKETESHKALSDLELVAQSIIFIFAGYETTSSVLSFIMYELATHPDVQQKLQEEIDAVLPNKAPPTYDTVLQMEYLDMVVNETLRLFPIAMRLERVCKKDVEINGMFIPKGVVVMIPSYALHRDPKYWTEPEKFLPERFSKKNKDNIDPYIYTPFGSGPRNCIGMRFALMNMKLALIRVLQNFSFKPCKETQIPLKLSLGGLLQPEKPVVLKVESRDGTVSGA
# Chain of human CYP2A6, CYP2A6 (gene 1548) (P11509 whole entry, looked up): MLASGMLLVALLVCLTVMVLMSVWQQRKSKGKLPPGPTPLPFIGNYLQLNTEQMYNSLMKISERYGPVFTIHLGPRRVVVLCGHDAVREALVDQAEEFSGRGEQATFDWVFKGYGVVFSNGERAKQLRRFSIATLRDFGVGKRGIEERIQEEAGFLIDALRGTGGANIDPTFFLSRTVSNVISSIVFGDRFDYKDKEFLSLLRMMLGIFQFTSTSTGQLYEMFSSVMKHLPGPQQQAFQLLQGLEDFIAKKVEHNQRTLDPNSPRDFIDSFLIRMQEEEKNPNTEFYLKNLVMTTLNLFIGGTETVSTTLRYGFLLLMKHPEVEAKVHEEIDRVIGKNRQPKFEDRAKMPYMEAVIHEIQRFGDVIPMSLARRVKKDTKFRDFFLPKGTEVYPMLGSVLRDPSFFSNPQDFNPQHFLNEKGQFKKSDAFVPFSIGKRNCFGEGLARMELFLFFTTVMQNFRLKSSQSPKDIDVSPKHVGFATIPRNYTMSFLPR
# Chain of human Caspase 5 (CASP5), CASP5 (gene 838) (P51878 whole entry, looked up): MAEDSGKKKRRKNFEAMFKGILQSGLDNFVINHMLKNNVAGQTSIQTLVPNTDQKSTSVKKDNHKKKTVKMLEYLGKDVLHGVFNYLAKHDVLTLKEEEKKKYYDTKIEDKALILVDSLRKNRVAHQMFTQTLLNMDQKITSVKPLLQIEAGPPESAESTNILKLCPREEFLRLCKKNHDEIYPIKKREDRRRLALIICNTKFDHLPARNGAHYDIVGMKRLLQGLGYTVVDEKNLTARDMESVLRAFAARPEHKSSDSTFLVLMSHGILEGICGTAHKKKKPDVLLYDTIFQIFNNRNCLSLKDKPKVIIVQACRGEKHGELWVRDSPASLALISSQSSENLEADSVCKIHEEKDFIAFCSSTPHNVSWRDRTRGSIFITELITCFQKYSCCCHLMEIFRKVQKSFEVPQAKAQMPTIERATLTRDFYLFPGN
# Chain of human CYP1A1, CYP1A1 (gene 1543) (P04798 whole entry, looked up): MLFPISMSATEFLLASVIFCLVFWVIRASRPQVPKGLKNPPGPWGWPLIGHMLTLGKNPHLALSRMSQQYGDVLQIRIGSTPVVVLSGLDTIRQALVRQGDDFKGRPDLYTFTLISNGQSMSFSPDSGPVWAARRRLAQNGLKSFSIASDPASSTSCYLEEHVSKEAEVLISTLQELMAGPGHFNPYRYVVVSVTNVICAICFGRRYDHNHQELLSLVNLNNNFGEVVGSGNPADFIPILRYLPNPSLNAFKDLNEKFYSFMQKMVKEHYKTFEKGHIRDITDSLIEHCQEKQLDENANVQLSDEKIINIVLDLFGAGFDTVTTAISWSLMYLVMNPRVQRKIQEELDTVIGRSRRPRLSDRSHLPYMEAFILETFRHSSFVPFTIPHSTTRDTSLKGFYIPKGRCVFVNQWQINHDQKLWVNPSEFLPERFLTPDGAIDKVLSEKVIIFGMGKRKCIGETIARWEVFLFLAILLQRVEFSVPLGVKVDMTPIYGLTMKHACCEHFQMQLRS
# Chain of human CYP2C9, CYP2C9 (gene 1559) (P11712 whole entry, looked up): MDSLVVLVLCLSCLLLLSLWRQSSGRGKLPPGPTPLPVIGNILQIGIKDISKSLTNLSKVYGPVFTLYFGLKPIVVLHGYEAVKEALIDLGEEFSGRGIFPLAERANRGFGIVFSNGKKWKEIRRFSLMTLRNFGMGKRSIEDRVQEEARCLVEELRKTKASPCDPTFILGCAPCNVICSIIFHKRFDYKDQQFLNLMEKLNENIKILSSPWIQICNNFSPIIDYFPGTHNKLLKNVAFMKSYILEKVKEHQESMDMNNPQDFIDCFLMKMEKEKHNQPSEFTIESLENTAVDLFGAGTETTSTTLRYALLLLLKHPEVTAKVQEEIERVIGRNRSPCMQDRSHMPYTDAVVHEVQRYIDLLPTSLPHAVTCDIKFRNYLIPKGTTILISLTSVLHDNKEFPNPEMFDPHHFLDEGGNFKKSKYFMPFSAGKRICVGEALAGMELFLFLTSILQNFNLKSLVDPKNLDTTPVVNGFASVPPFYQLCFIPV
# Chain of human CYP2D6, CYP2D6 (gene 1565) (P10635 whole entry, looked up): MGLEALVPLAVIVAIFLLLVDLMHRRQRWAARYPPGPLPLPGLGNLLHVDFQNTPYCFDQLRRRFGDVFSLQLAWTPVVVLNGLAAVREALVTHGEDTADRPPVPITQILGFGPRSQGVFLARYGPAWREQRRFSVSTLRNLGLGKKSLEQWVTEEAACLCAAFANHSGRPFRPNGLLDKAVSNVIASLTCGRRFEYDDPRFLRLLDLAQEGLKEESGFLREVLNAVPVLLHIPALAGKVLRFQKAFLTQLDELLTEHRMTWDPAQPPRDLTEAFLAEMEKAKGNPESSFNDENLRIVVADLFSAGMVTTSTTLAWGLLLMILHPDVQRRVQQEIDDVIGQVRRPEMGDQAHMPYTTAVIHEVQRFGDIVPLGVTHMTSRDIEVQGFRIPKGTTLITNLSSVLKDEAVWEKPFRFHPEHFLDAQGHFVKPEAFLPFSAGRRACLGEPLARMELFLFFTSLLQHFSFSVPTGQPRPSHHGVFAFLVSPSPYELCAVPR
# Chain of human Acid Phosphatase 1 (ACP1), ACP1 (gene 52) (P24666 whole entry, looked up): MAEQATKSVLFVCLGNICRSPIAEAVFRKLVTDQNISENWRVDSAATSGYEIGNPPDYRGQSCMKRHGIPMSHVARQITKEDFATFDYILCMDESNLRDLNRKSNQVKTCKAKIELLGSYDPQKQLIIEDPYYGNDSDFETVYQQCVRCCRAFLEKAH
smiles,measurement,setting,value
CC(=O)OC/C=C(\C)CCC=C(C)C,outcome,[1],inactive
same,outcome,[2],inactive
same,outcome,[3],inactive
same,outcome,[4],inactive
same,outcome,[5],inactive
same,outcome,[6],inactive
Cc1ccc(C)c(O)c1C,outcome,[1],inactive
same,outcome,[2],inactive
same,outcome,[3],inactive
same,outcome,[5],inactive
same,outcome,[6],inactive
same,outcome,[7],inactive
CCOC(=O)C(C)(C)Oc1ccc(Cl)cc1,outcome,[1],inactive
same,outcome,[2],inactive
same,outcome,[3],inactive
same,outcome,[5],inactive
same,outcome,[6],inactive
same,outcome,[8],inactive
COc1ccc(C)cc1N,outcome,[1],inactive
same,outcome,[2],inactive
same,outcome,[3],inactive
same,outcome,[4],inactive
same,outcome,[5],inactive
same,outcome,[6],inactive
same,outcome,[9],inactive
C=CCOC(=O)c1ccccc1C(=O)OCC=C,outcome,[1],inactive
same,outcome,[2],inactive
same,outcome,[3],inactive
same,outcome,[4],inactive
same,outcome,[5],inactive
same,outcome,[6],inactive
same,AC50,[10],7.79 µM (active)
same,AC50,[11],3.03 µM (active)
same,AC50,[12],6.19 µM (active)
same,AC50,[13],2.99 µM (active)
CCOc1ccc2c(c1)C(C)=CC(C)(C)N2,outcome,[1],inactive
same,outcome,[2],inactive
same,AC50,[3],10.1 µM (active)
same,outcome,[4],inactive
same,AC50,[5],24.8 µM (active)
same,outcome,[6],inactive
same,outcome,[14],inactive
same,AC50,[10],11.6 µM (active)
same,outcome,[11],inactive
same,AC50,[15],3.51 µM (active)
same,AC50,[16],10 µM (active)
CC(=O)Oc1ccccc1C(=O)O,outcome,[1],inactive
same,outcome,[2],inactive
same,outcome,[3],inactive
same,outcome,[5],inactive
same,outcome,[6],inactive
COCCOCCOC,outcome,[1],inactive
same,outcome,[2],inactive
same,outcome,[3],inactive
same,outcome,[4],inactive
same,outcome,[5],inactive
same,outcome,[6],inactive
COC(=O)c1ccc(O)cc1,outcome,[1],inactive
same,outcome,[2],inactive
same,outcome,[3],inactive
same,outcome,[5],inactive
same,outcome,[6],inactive
C=CCc1ccc(O)c(OC)c1,AC50,[1],4.26 µM (active)
same,outcome,[2],inactive
same,outcome,[3],inactive
same,outcome,[4],inactive
same,outcome,[5],inactive
same,outcome,[6],inactive
O=C(N[C@@H](Cc1ccccc1)[C@@H](O)C(=O)N1C[C@@H](O)[C@@H](O)C1)c1cc2cc(Cl)ccc2[nH]1,outcome,[1],inactive
same,outcome,[2],inactive
same,outcome,[3],inactive
same,outcome,[4],inactive
same,outcome,[5],inactive
same,outcome,[6],inactive
same,outcome,[11],inactive
